Shown is part of a subset that was picked to be rich in hits.
Tgondii IFNg = inhibitors of Toxoplasma gondii growth with IFN-gamma | activity change, negative = inhibition, % (test concentration not listed) | AID 1259416 | 3.8% of 69,000 active | Toxoplasma gondii growth in IFN-gamma-treated host cells; stronger effect = lower value; in the data active = activity change below about -70%, passing the limit was not always enough;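 also: host cells are HeLa cells infected with Toxoplasma gondii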
* marks the source's active call; other numbers are inactive results; ! = repeats disagree.

SMILES | Tgondii IFNg
CCc1ccc2c(c1)cc(S(=O)(=O)c1ccccc1)c(=O)n2CC(=O)NCCC1=CCCCC1 | -6
Cc1cccc(NC(=O)c2c(O)c3ccccc3n(-c3ccccc3)c2=O)c1C | 15
Cc1c(NC(=O)Cc2ccccc2)c(=O)n(-c2ccccc2)n1C | 6
Cc1oc(-c2ccc(NC(=O)c3ccc(F)cc3)cc2)nc1Cn1cccn1 | 23
CCCCCNCC(N)=O | 7
O=c1[nH]cc(F)c(=O)[nH]1 | -96*!
Cc1cc2cccc(NC(=O)CC(C)n3ccnc3)c2o1 (stereo unspecified) | -56
Cc1cnn(Cc2nc(-c3ccc(NC(=O)c4c(F)cccc4Cl)cc3)oc2C)c1 | -54
CC(C)(C)c1cc(/C=C(\C#N)C(N)=S)cc(C(C)(C)C)c1O | -74*
O=C(O)CS(=O)(=O)/C=C/c1ccccc1 | -4
C[C@]12CC[C@@H]3c4ccc(O)cc4C(=O)C[C@H]3[C@@H]1CC[C@@H]2O | -3
CC(C)CNc1nc2c(cc1C(=O)N(C)C)CCN(CCc1ccccc1)CC2 | -50
Cc1ccc(C)c(C(=O)Nc2ccc(-c3nc(Cn4nc(C)cc4C)c(C)o3)cc2)c1 | -75*
COC(=O)C[C@](O)(CCCC(C)(C)O)C(=O)O[C@@H]1C(OC)=C[C@]23CCCN2CCc2cc4c(cc2[C@H]13)OCO4 | -82*
CCN1CCN(C)C(=O)C12CCN(S(=O)(=O)c1ccc(C(C)C)cc1)CC2 | 6
Cc1ccc2[nH]c3c(=O)n(CCC(=O)NCc4ccncc4)cnc3c2c1 | 15
COc1ccccc1OC(=O)CNC(=O)Cc1ccc(C(=O)c2ccc(C)cc2)n1C | 11
COc1ccccc1OCC(=O)n1nc(N)c2c(C(F)(F)F)cc(C)nc21 | 32
COc1cc(/C=C/C2=NNC(=O)CC2)cc(OC)c1OC | -97*
O=C(Nc1ccccc1)c1ccccc1O | -18
OC(CNCc1cc2ccccc2s1)C(F)(F)F (stereo unspecified) | -86*
COCC1CN(C(=O)c2cscn2)Cc2cn(C)nc21 (stereo unspecified) | -21
CCOC(=O)N1CCC(NC(=O)c2oc3ccc4c(c3c2C)C(O)CC2(CCCCC2)O4)CC1 (stereo unspecified) | -95*
CC(C)CCNC(=O)c1nc(-c2cccc(F)c2)n2c1CCCCC2 | -42
C[C@H](CO)N1C[C@H](C)[C@H](CN(C)Cc2ccc(Cl)c(Cl)c2)Oc2c(NS(=O)(=O)c3ccc(F)cc3)cccc2C1=O | -85*
SMILES | Tgondii IFNg
Cn1nc(-c2ccccc2)cc1NC(=O)Cn1cnc(Cl)c1Cl | 2
C[C@@H]1CN([C@H](C)CO)C(=O)c2cc(/C=C/c3ccccc3)cnc2O[C@@H]1CN(C)S(=O)(=O)c1ccccc1F | -88*
CC(C)OC(=O)CSc1nnc(-c2ccc(O)cc2)n1C | 6
O=S(=O)(CCNc1nccc(CCC(F)(F)F)n1)N1CCCC1 | -3
Cc1cccc(C)c1OCCCN(C)C(=O)c1ccc2[nH]c(=O)c(=O)[nH]c2c1 | -9
Cc1ccccc1OCC(=O)NCCc1sc(-c2ccc(Cl)cc2)nc1C | 28
C=CC(C)(C)c1cc(/C=C/C(=O)c2ccc(O)cc2)c(OC)cc1O | 18
CCOc1ccc(Nc2nc(-c3nnc(-c4cccc(C)c4)o3)nc3ccccc23)cc1 | 36
Cc1ccc(C2c3[nH]c4ccccc4c3CCN2C(=O)COc2ccccc2)cc1 (stereo unspecified) | -117*
COc1ncccc1-c1cccc(-c2nnc(C)s2)c1 | -94*
Cc1ccc(NC(=O)Cn2c(=O)cc(C(=O)N3CCCCC3)c3ccccc32)c(C)c1 | 7
CCOc1cccc(CC(=O)N2CCc3c([nH]c4ccccc34)C2c2ccc(Cl)cc2)c1OCC (stereo unspecified) | -29
COc1cc(C(=O)Nc2ccccc2-c2nc3ccccc3s2)cc(OC)c1OC | -90*
FC(F)(F)c1ccnc(NCCNc2ncccc2C(F)(F)F)n1 | 49
Cc1nc2sc3c(c2c(=O)[nH]1)CCC3 | 11
Cc1ccoc1C(=O)N1CC[C@@H]2CN(Cc3cccnc3)CCO[C@H]2C1 | -23
Cn1cc(CN2CCCC23CCN(S(C)(=O)=O)CC3)cn1 | -34
CCc1noc(CC)c1C(=O)N1C2CCC1CC(O)(c1ccc3c(c1)OCO3)C2 (stereo unspecified) | 6
Fc1ccccc1CNc1nc(-c2nnc(-c3cccc(Cl)c3)o2)nc2ccccc12 | -80*
COc1cc(OC)c(NC(=O)N2CCC3(CC2)Nc2cc(C)ccc2-n2cccc23)cc1Cl | 342
CC(=O)OCC(=O)[C@H]1CC[C@H]2[C@@H]3CC=C4C[C@@H](O)CC[C@]4(C)[C@H]3CC[C@]12C | -35
CCC(C(=O)Nc1ccc(NC(=O)c2ccc(C)o2)cc1)n1cccn1 (stereo unspecified) | 4
COC(=O)COc1ccc(C(C)=O)cc1 | -30
COc1ccc(S(=O)(=O)N(C)C[C@H]2OCCCC[C@@H](C)Oc3ccc(NC(=O)Cc4ccccc4)cc3C(=O)N([C@@H](C)CO)C[C@@H]2C)cc1 | -69
Cc1ccc(S(=O)(=O)N2CCC3(CC2)NCCN=C3NCc2ccc(Cl)cc2)cc1C | -35
SMILES | Tgondii IFNg
Cc1nc(N2CCCC2)nc2c1CCN(S(=O)(=O)c1ccccc1)CC2 | -49
C=COCCCNc1ncc(-c2ccsc2)c(-c2cnc(OC)nc2OC)n1 | -27
COCCN1C(=O)CCc2cc(NC(=O)c3cncc(Br)c3)ccc21 | 1
c1ccc2c(c1)COC(c1ccsc1)N2 (stereo unspecified) | 66
Cc1c(C(=O)N2CCc3ccccc3C2)oc2ccc3c(c12)C(=O)CC1(CCCCC1)O3 | -22
COc1ccc(S(=O)(=O)Nc2ccc3c(c2)C(=O)N([C@H](C)CO)C[C@@H](C)[C@@H](CN(C)Cc2ccc(C(F)(F)F)cc2)OCCCC[C@H](C)O3)cc1 | -120*
Cc1ccc(C2(O)CCN(C(=O)C(C)Cn3cccn3)CC2)nc1 (stereo unspecified) | 5
CC(C)N1CCc2c(nc(C(=O)N3CCCC3)n2C)C1 | 21
COCC(=O)N1C[C@@H]2c3nc(NCC4CC4)ncc3CS(=O)(=O)[C@H]2C1 | -1
CSc1ncc2c(n1)-c1c(SC)sc(C(=O)Nc3ccc(Cl)cc3)c1CC2 | -85*
CN1CCN(c2cc(N(C)CCCn3cccn3)nc(N)n2)CC1 | 22
CC(=O)NCCc1csc(C2CCCN(C(=O)/C=C/c3ccccc3Cl)C2)n1 (stereo unspecified) | -6
CCN1C(=O)N(CCCc2cccnc2)C(=O)C12CCN(Cc1ccc3c(c1)Cc1ccccc1-3)CC2 | -56
CCc1nc(CN(C)C(=O)c2cc(-c3ccccc3)no2)no1 | 6
CC(=O)N[C@@H](CSC/C=C(\C)CC/C=C(\C)CCC=C(C)C)C(=O)O | -22
Cc1ccc(S(=O)(=O)CCC(=O)Nc2ccc3c(c2)N(C)C(=O)CO3)cc1C | 7
CC(Cc1ccccn1)NC(=O)Cn1c(-c2ccccn2)nc2ccccc21 (stereo unspecified) | -48
COc1ccc(C(=O)NCCc2sc(-c3cccc(C)c3)nc2C)cc1 | 224
